An excerpt weighted towards active compounds, which were near 0.4% of everything screened.
GLA inh pH 4.5: qHTS Assay for Inhibitors of Human alpha-Galactosidase at pH 4.5. activity change, negative = inhibition, % at 105 µM. AID 1467, 2008. 230,000 tested, under 10 active. purified enzyme, 4-MU-alpha-Gal fluorescence, pH 4.5;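 further: 0% = full activity with enzyme and -100% = basal without enzyme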
GAA glycogen mod: qHTS Assay for Inhibitors and Activators of Human alpha-Glucosidase Cleavage of Glycogen; Lysosomal alpha-glucosidase (Homo sapiens), P10253; recombinant GAA, glycogen substrate, Amplex Red glucose oxidase fluorescence; Potency, µM (highest dose often 76.4 µM), for the others: at the highest dose activity change, negative = inhibition, hits mostly inhibitors; actives 0.38% (n = 300,000); AID 2100, 2009;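 further: potency means the concentration at half of the fitted maximal effect; 0% = full enzyme reaction and -100% = no-enzyme basal signal; the screen sought inhibitors and activators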
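Natural-substrate format: glycogen cleavage by 4 nM human enzyme, glucose read by Amplex Red coupling (Ex 573, Em 610 nm). Normalized to enzyme and no-enzyme controls.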
GAA spleen mod: qHTS Assay for Inhibitors and Activators of Human alpha-Glucosidase From Spleen Homogenate; Lysosomal alpha-glucosidase (Homo sapiens), P10253; human spleen homogenate, 4-MU-alpha-glucoside fluorescence; Potency, µM (highest dose often 79.9 µM), for inactives: top-dose activity change, negative = inhibition, actives largely listed as inhibitors; actives 0.006% (n = 240,000); AID 2112, 2009;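 further: potency means the concentration at half of the fitted maximal effect; 0% = enzyme with vehicle and -100% = no enzyme basal signal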
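Enzyme source: human spleen homogenate, 1 ug/well. Buffer 50 mM citric acid/K phosphate pH 5.0, 0.01% Tween-20. 4-MU-alpha-glucoside 1 mM; 37 C x 40 min; NaOH/glycine stop; fluorescence.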
GAA inhib: qHTS Assay for Inhibitors of Human alpha-Glucosidase as a Potential Chaperone Treatment of Pompe Disease | purified human GAA, 4-MU-alpha-glucoside fluorescence | Lysosomal alpha-glucosidase (Homo sapiens), P10253 | actives 0.005% (n = 200,000) | Potency, µM (titrated, usually from 76.9 µM), inactives show top-dose activity change, negative = inhibition, usual class: inhibitors;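 further: potency means the concentration at half of the fitted maximal effect; plate controls were uninhibited enzyme wells for no effect and no-enzyme background for full effect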
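AC50 values come from Hill fits of compound titrations (up to 77 uM) against 4 nM human enzyme. Substrate 4-methylumbelliferyl-alpha-D-pyranoside at 400 uM, pH 5.0 citrate buffer, 20 min room temperature; fluorescence Ex 365/Em 440 after alkaline stop.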
GLA spleen mod: qHTS Assay for Inhibitors and Activators of Human alpha-Galactosidase From Spleen Homogenate; Alpha-galactosidase A (Homo sapiens), P06280; human spleen homogenate, 4MU-alpha-Gal fluorescence, 40 min; Potency, µM (series often up to 80 µM), for inactives: top-dose activity change, negative = inhibition, actives largely listed as inhibitors; actives 0.008% (n = 240,000); AID 2107, 2009;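 further: potency means the concentration at half of the fitted maximal effect; 0% = enzyme with vehicle and -100% = no enzyme basal signal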
Target sequence (P06280 32-429 limits assumed): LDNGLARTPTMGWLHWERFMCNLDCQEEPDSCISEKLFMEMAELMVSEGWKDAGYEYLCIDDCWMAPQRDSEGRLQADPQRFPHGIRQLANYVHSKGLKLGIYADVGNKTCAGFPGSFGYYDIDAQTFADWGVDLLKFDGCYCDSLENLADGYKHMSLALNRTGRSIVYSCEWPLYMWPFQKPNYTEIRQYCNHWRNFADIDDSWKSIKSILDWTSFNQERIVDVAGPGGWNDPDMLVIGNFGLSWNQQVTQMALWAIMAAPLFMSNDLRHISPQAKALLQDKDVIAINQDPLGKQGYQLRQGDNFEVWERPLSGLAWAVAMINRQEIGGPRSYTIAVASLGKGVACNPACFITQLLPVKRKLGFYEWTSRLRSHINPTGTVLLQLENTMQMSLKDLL
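Fluorogenic readout (Ex 365/Em 440 nm) of 4-methylumbelliferone released from 1 mM 4-MU-alpha-galactoside by spleen homogenate, 40 min at 37C, pH 5.0. Data normalized to no-enzyme and enzyme controls; Hill-equation AC50 from compound titrations.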
* = called active by the depositor; ? = inconclusive; nt = no result given; [ ] = another dose, or the depositor's remark. The call rests on the fitted dose curve; in most records, active means well fitted curve in the direction sought with a large enough effect; inconclusive means small, poorly fitted or top-dose-only effect, or another doubt; inactive means no such curve, though single readings can be large; an effect the other way counts as inactive or inconclusive.

SMILES | GLA inh pH 4.5 | GAA glycogen mod | GAA spleen mod | GAA inhib | GLA spleen mod
Cc1c(/C=N/Nc2nc3ccccc3[nH]2)c2ccccc2n1C | -3.8 | ? | 8.5% | nt | -0.9%
C/C(CC(=O)Nc1ccc(Cl)cc1C(F)(F)F)=N\NC(N)=S | -3.1 | ? | 3.9% | nt | 6.8%
Cc1ccc(NC(=S)NNc2ccc([N+](=O)[O-])cc2S(=O)(=O)Nc2ccccc2C(=O)O)cc1C | -1.9 | 22.4µM* | 0.5% | 0.1% | -2.3%
Cc1ccc(S(=O)(=O)NNC(=O)C(=O)NNc2ccccn2)cc1 | 5.8 | 3.52µM* | -7.7% | 0.4% | -1.2%
COC(=O)c1ccc(NC(=O)CCS(=O)(=O)c2ccc(Br)cc2)cc1 | -2.3 | 1.6% | 0.1% | -10.0% | -1.9%
COc1cc(/C=N/Nc2nc3ccccc3[nH]2)cc(OC)c1O | -2.8 | 20µM* | -5.5% | 5.4% | -3.4%
CCN(CC)c1ccc(NC(=O)CN2C(=O)CC(C)(C)S(=O)(=O)c3ccccc32)c(C)c1 | 4.3 | -6.0% | -4.6% | -10.0% | -1.4%
C/C(CC(=O)Nc1ccc(C)c(Cl)c1)=N\NC(=O)c1ccncc1 | -6.7 | -23.4% | nt | -4.2% | -1.9%
CCOC(=O)c1c(C)[nH]c(C)c1S(=O)(=O)NCCc1ccco1 | nt | -3.3%[76.3 µM] | nt | nt | nt
C/C(CC(=O)Nc1ccc(Cl)c(Cl)c1)=N\NC(N)=S | 1.1 | 7.94µM* | -9.6% | -11.6% | 3.5%
O=C(Nc1ccccn1)C(=O)Nc1ccccn1 | -5.2 | 6.9% | 4.1% | 2.1% | 8.3%
C(=N\Nc1nc2ccccc2[nH]1)/c1ccc2c(c1)OCO2 | -3.5 | 15.8µM* | nt | -7.1% | -2.3%
CC1CCN(S(=O)(=O)c2ccc(C(=O)Nc3nnc(-c4ccncc4)o3)cc2)CC1 | -2.2 | -0.5% | -2.9% | 0.6% | -1.8%
CCN(CC)S(=O)(=O)c1cc([N+](=O)[O-])ccc1NNC(=O)Nc1ccccc1OC | -4.1 | 22.2µM* | -3.2% | 5.7% | -1.2%
Nc1ccc(S(=O)(=O)NNC(=O)C(=O)NNc2ccccn2)cc1 | 4.6 | 3.16µM* | -4.8% | -4.5% | 1.8%
O=C(O)c1oc2ccccc2c1CN1CCN(c2ccccc2)CC1 | 2.2 | 0.5% | -4.1% | -12.4% | 8.1%
COc1cccc(/C=N/Nc2nc3ccccc3[nH]2)c1O | -1.5 | ? | -3.4% | nt | 4.2%
C/C(CC(=O)Nc1ccc(Cl)cc1Cl)=N\NC(N)=S | 7.0 | 22.4µM* | -3.9% | -5.3% | -1.1%
Cc1ccccc1S(=O)(=O)NNC(=O)C(=O)NNc1ccccn1 | -1.8 | 3.55µM* | 3.8% | -2.0% | -2.1%
C/C(CC(=O)Nc1cc(Cl)ccc1Cl)=N\NC(N)=S | 1.0 | 9.92µM* | -5.1% | 0.6% | -12.3%
C/C(CC(=O)Nc1ccc(Cl)cc1Cl)=N\NC(=O)c1ccncc1 | -11.0 | -22.8% | 2.1% | nt | 0.4%
CC(=O)Nc1ccc(S(=O)(=O)NNC(=O)C(=O)NNc2ccccn2)cc1 | -6.0 | ? | -6.6% | 1.6% | -7.3%
NC(=O)c1ncn([C@@H]2O[C@H](CO)[C@@H](O)[C@H]2O)c1N | nt | nt | 3.2% | nt | 8.0%
COc1cc(/C=N/Nc2nc3ccccc3[nH]c2=O)ccc1O | -9.2 | ? | nt | -6.6% | -2.3%
O=C(Nc1ccccc1C(=O)O)c1ccc(Br)o1 | 1.0 | -4.7% | -9.3% | -3.4% | -3.9%
SMILES | GLA inh pH 4.5 | GAA glycogen mod | GAA spleen mod | GAA inhib | GLA spleen mod
C=CCn1cc(/C=N/Nc2nc3ccccc3[nH]2)c2ccccc21 | 2.4 | 28.2µM* | -5.1% | -8.4% | 0.7%
O=C(NNC(=S)Nc1ccc(Br)cc1)c1cccnc1 | nt | 50.1µM* | nt | nt | nt
O=S1(=O)N=C(Oc2cccc3ccccc23)c2ccccc21 | -2.9 | 25.1µM* | 4.4% | -0.8% | -0.5%
Cc1cc(Br)ccc1SCC(=O)OCC(=O)NC1CC1 | -9.3 | -13.2% | 1.9% | 0.1% | -2.3%
CC(C)(C)N=C1SCC(C)(/C=N/O)S1 (stereo not given) | -6.2 | 3.2% | 6.3% | 2.0% | 5.4%
Cc1c(Cl)c(-c2n[nH]c(=S)n2CC(C)C)nn1C | 0.6 | 5.1% | 0.4% | 2.2% | -3.7%

Screening results from PubChem.
